In the supplement of paper PMC7866885, “A novel bicyclic 2,4-diaminopyrimidine inhibitor of Streptococcus suis dihydrofolate reductase” (PeerJ, 2021):
± gives the standard deviation.

These compounds were tested on Streptococcus suis HE06 (assay: percent growth relative to DMSO control; higher = less growth inhibition). Settings: 10 µM; incubation time 18 h.
Description: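 CLSI broth microdilution: 5x10^4 CFU of Streptococcus suis (strain P1/7 or HE06) incubated with 10 µM Pathogen Box compound in cation-adjusted Mueller Hinton broth, 37 °C, 5% CO2, 18 h. Growth read as OD600 and expressed as percent of the DMSO-treated control (100%); mean ± SD of three independent experiments.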

`Cc1cc(NC(=O)c2ccc(S(=O)(=O)N(Cc3ccccc3)C(C)C)cc2)no1` and `Cc1nc(-c2cccc(NCc3ccccc3)c2)[nH]c1C` are within error of each other in percent growth: 105 ± 27% for the first, 60.1 ± 36% for the second.

Going from `Cc1cc2ccccc2n1CC(=O)N1CC(C(=O)N2CCCCC2)Oc2ccccc21` (stereo not drawn) to `CC(=O)NC[C@@H]1CN(c2ccc(N3CCOCC3)c(F)c2)C(=O)O1`, the percent growth falls from 71.6 ± 13% to 3.9 ± 5.2%.

Compared with `CCCCOC(=O)Nc1cc2nc(C3CCCCC3)[nH]c2cc1N1CCCC1`, `CC1CCCN(C(=O)C(C)Nc2cc(Cl)ccc2N2CCOCC2)C1` (stereo not drawn) is higher in percent growth: 29.6 ± 40% for the first, 92 ± 11% for the second.

`COc1cccc(OCC(=O)c2ccc(Br)cc2)c1` and `N=C(N)c1ccc(OCCCCCOc2ccc(C(=N)N)cc2)cc1` are within error of each other in percent growth: 57.7 ± 50% for the first, 146 ± 200% for the second.

`CC(C)(C)c1cnc(NC(=O)c2ccccc2O)s1` and `Cc1ccc(NC(=O)c2cc(S(=O)(=O)NC(C)(C)C)ccc2C)nc1` are within error of each other in percent growth: 19.7 ± 28% for the first, 207 ± 200% for the second.

`CN1CCN(c2cc(-c3ccc(F)cc3)nc(-c3ccncc3)n2)CC1` and `Nc1nc2ccc(-c3cncc(Oc4ccc(F)cc4)c3)cc2[nH]1` are within error of each other in percent growth: 83.6 ± 3.7% for the first, 91.8 ± 11% for the second.

`CCc1nc2ccc(Cl)cn2c1C(=O)NCc1ccc(N2CCC(c3ccc(OC(F)(F)F)cc3)CC2)cc1` and `Cc1[nH]c2cc(F)cc(F)c2c(=O)c1-c1ccc(Oc2ccc(OC(F)(F)F)cc2)cc1` are within error of each other in percent growth: 89.9 ± 15% for the first, 96.3 ± 3.2% for the second.

`CCc1ccc(C(NCc2nc(N)nc(N(C)C)n2)C(C)C)cc1` (stereo not drawn) and `CCC(Sc1nc2ccccc2o1)C(=O)Nc1nnc(C)s1` (stereo not drawn) are within error of each other in percent growth: 12.8 ± 16% for the first, 34.1 ± 46% for the second.

`COC(=O)c1c(NC(=O)c2c(F)c(F)c(F)c(F)c2F)sc2c1CCCCC2` and `CC(C)NCC(=O)Nc1cccc(C(=O)Nc2cccc(C(F)(F)F)c2)c1` are within error of each other in percent growth: 105 ± 7.8% for the first, 104 ± 4.8% for the second.
